# Assay results reported in PubChem BioAssay AID504444 (National Center for Advancing Translational Sciences (NCATS), 2011).
# Hit rate of the full screen: of about 360,000 compounds, about 7,500 (2.1%) were called active. Another 20% or so got no clear call; they are omitted. The entries come from a sample that favours actives as a whole. A number with no mark means an inactive call. Calls come from the whole dose curve; as a rule, active = well fitted inhibition curve with a large enough effect; inconclusive = small, poorly fitted or top-dose-only effect, or effect the other way; inactive = flat fitted curve, though single readings scatter.
# Assay: Nrf2 qHTS screen for inhibitors; note: nearly all actives have a fitted effect of over 60% in size
# Settings: A549 ARE-Fluc reporter, luciferase luminescence, 18-24 h; series mostly up to 46 µM; activity change, negative = inhibition: at the top concentration
# Method in brief: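 Concentration-response testing used A549 ARE_Fluc cells at 5000 cells/well. Following an 18-24 h compound incubation, viability was read by fluorescence (Ex 405/Em 525) and luciferase output by luminescence.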
# % is set by controls: 0 for no effect and ±100 for the full control effect; potency is the fitted concentration of half-maximal effect.
Compound,"activity change, negative = inhibition",Potency
O=C(CN1CCN(c2ccc(Cl)cc2)CC1)N1CCCC1,-9.45%,–
CC(C)(C)c1cc(C(=O)NN)n(Cc2ccc(Cl)cc2Cl)n1,-13.1%,–
COc1c(Cl)cc(C(=O)N(Cc2ccccc2F)C2CCS(=O)(=O)C2)cc1Cl (stereo not given),20.2%,–
COc1ccccc1C1C(C#N)=C(N)Oc2c1c(-c1ccccc1)nn2-c1ccccc1 (stereo not given),–,20.6 µM (active)
Cc1cc(C(=O)N/N=C/c2cc([N+](=O)[O-])cc(C)c2O)n[nH]1,-24.2%,–
O=C(Nc1cccc(Cl)c1)OCc1ccccn1,12.3%,–
Cc1ccccc1-n1c(=O)c2ccccc2n(Cc2ccc(F)cc2)c1=O,5.14%,–
Cc1ccc(SCC(=O)N2CCN(c3ccc(F)cc3)CC2)cc1,-9.47%,–
CCn1cc(C(=O)N2CCN(c3cc(Cl)ccc3C)CC2)c(=O)c2cc(S(=O)(=O)N3CCCC3)ccc21,-10.7%,–
CCOc1ccc(Nc2nc3c(S(=O)(=O)c4cccc(Cl)c4)nnn3c3ccsc23)cc1,–,14.6 µM (active)
CCCCNc1nc2c(c(=O)[nH]c(=O)n2C)n1CCOc1ccccc1,-19.7%,–
Cc1nn(CC(=O)O)c(=O)c2cc3cc(F)ccc3n12,1.3%,–
CC(C)Oc1ccc(CCC(=O)NNC(=S)NCc2ccccc2)cc1,-0.796%,–
Cc1cccc(NS(=O)(=O)c2ccc(C)c(C(=O)NCC(c3ccccc3)N(C)C)c2)c1 (stereo not given),-21.8%,–
CCOc1ccc(S(=O)(=O)Nc2ccc3oc4c(c3c2)CC(C)CC4)cc1 (stereo not given),-27.3%,–
CCC(=O)Nc1c(S(=O)(=O)c2ccccc2)c2nc3ccccc3nc2n1Cc1ccccc1,–,14.6 µM (active)
O=C(NCCC1=CCCCC1)c1ccc2c(c1)N(Cc1ccccc1F)C(=O)c1ccccc1S2(=O)=O,17.8%,–
CCCN(CC(=O)Nc1ccccc1C)C(=O)c1ccc2[nH]c3c(c2c1)CC(C)CC3 (stereo not given),–,20.6 µM (active)
COc1ccc(Cl)cc1C=CC=Nc1ccc(S(N)(=O)=O)cc1,-33.7%,–
O=C(O)c1ccc(NC(=O)c2ccc(COc3ccc(Cl)cc3)o2)cc1,29.2%,–
O=C(O)/C=C\C(=O)Nc1ccc(OCc2ccccc2)cc1,18.1%,–
CCC(C)N1C(=O)S/C(=C/c2ccc(Sc3nc4ccccc4[nH]3)o2)C1=O (stereo not given),–,0.731 µM (active)
COc1ccccc1NC(=O)c1sc2nc(C)c(C(=O)Nc3ccc(Cl)cc3)c(-c3ccc(Br)cc3)c2c1N,6.36% [at 9.27 µM],–
Cc1cccc(C)c1OC(=O)CSc1nnc(-c2ccccc2)o1,-3.7%,–

Compound,"activity change, negative = inhibition",Potency
CCCCOc1ccc(C(=O)N2CC(=O)Nc3ccc(Br)cc3C2c2ccc(F)cc2)cc1 (stereo not given),-25.1% [at 9.27 µM],–
O=C(c1c(F)cccc1Cl)N1CCN(c2ccccn2)CC1,28.8%,–
Cc1ccc(Nc2nc(CSc3nnc(-c4ccncc4)n3-c3ccccc3C)cs2)cc1,–,9.2 µM (active)
CCOC(=O)c1c(C)oc2nc(C)nc(N(CC(C)C)CC(C)C)c12,-23.4%,–
COc1cccc(C2c3c(ncn(-c4cccc(Br)c4)c3=N)Oc3ccc4ccccc4c32)c1 (stereo not given),5.52%,–
O=C(NCc1cccnc1)C(=O)NCC(c1cccnc1)N1CCN(c2ccccc2)CC1 (stereo not given),2.8%,–
CCCCNC(=O)Cn1c(SCc2cccc(Cl)c2)nc2ccncc21,13.2%,–
C=CCOC(=O)C1=C(C)NC(C)=C(C(=O)OCC=C)C1c1cccs1,–,20.6 µM (active)
Cc1ccc(NC(=O)C2CCC(C(C)(C)C)CC2)cc1S(=O)(=O)N1CCOCC1 (stereo not given),–,20.6 µM (active)
Cc1[nH]c(=O)c(C(=O)/C=C/c2ccccc2)c2c1CCCC2,–,20.6 µM (active)
COC(=O)Cc1c(-c2[nH]c3ccccc3c2CC(=O)OC)[nH]c2ccccc12,5.69%,–
COc1cc(C(=O)NC2CCN(C)CC2)ccc1Nc1ncc2c(n1)N(C1CCC(O)CC1)CCC(=O)N2C (stereo not given),5.46%,–
CCC1(C)Cc2c(sc3[nH]c(=S)n(Cc4ccccc4)c(=O)c23)CO1 (stereo not given),–,16.4 µM (active)
O=C(CSc1nnc(CN2CCCC2)n1-c1ccc(F)cc1)c1ccc2c(c1)OCO2,0.537%,–
O=C(CN1C(=O)c2ccccc2S1(=O)=O)NC1CCCCC1,3.92%,–
COc1cc2nc(SCc3ccc(F)cc3)n3nc(CCn4c(C)nc5ccccc54)nc3c2cc1OC,5.71%,–
CCCCCn1c(=O)[nH]c2cc(C(=O)NCCN(C)CCCC)ccc2c1=O,7.46% [at 9.27 µM],–
CCOc1ccc(S(=O)(=O)N2CCN(C(=S)NCC3CCCO3)CC2)cc1 (stereo not given),-33.1%,–
Cc1cc2nnc(SCC(=O)N3CCN(c4ccccc4)CC3)n2c(N)n1,10.4%,–
N#C/C(=C\C1=C(N2CCOCC2)C(=C\c2ccccc2)/CC1)C(=O)Nc1ccccc1F,-14.6%,–
COc1ccccc1N1CCN(C(=O)CCS(=O)(=O)c2ccc3c(c2)NC(=O)C(C)S3)CC1 (stereo not given),-2.57%,–
Cc1sc2ncn(CC(=O)N3CCN(c4ccc(F)cc4)CC3)c(=O)c2c1S(=O)(=O)N1CCN(c2ncccn2)CC1,-18%,–
CS(=O)(=O)N(CC(=O)N1CCCC1)Cc1ccccc1,0.0838%,–
CC1CC(C)CN(CC(=O)N2c3ccccc3CCc3ccccc32)C1 (stereo not given),11.5%,–

Compound,"activity change, negative = inhibition",Potency
COC(=O)c1ccc(NCc2cc(O)ccc2O)cc1,10.5%,–
O=C(N/N=C/c1cccnc1)c1ccc(NC(=O)c2ccc(F)cc2)cc1,-14.3%,–
CC1CCN(C(=O)c2ccc3c(c2)NC(=O)CN3)CC1,-7%,–
COc1ccc2[nH]c(C(=O)N3CCN(C)CC3)c(C)c2c1,21.1%,–
O=C(CCCCn1c(=O)c2ccccc2n(CC(=O)Nc2cccc(C(F)(F)F)c2)c1=O)NCc1ccc2c(c1)OCO2,-14.1%,–
COc1ccc(NS(=O)(=O)c2ccc3oc(SCC(N)=O)nc3c2)cc1,–,23.1 µM (active)
CN(C)C(=O)CCc1ccc2c3c([nH]c2c1)[C@]1(CCC2CCCC2)[C@@H](C(=O)N2CCOCC2)C[C@H](CC(=O)NCc2ccco2)C(=O)N1CC3,0.0719%,–
COc1ccccc1C(=O)Nc1ccc(OCc2nnc3c4ccccc4c(C)nn23)cc1,–,9.2 µM (active)
O=C(NCC1(N2CCCCC2)CCCCC1)c1cccc(S(=O)(=O)Nc2ccccc2Cl)c1,-12.6%,–
Cc1cccc(NS(=O)(=O)c2ccc(C)c(C(=O)NCc3cccnc3)c2)c1,-31.3%,–
Oc1c(Cl)cc(Cl)c(Cl)c1Cc1c(O)c(Cl)cc(Cl)c1Cl,–,14.6 µM (active)
CCc1cc2c(cc3c(=O)n(CC(=O)NCc4cccc(Cl)c4)nc(CC)n32)s1,3.17%,–
O=C(N/N=C/c1ccccn1)c1ccc(S(=O)(=O)N2CCCCCC2)cc1,-9.53%,–
Cc1cc(Cl)ccc1OCC(=O)N(Cc1ccc(N(C)C)cc1)C1CCS(=O)(=O)C1 (stereo not given),-18.6%,–
CN(C)C(=S)N=c1ssc(=S)n1Cc1ccco1,-1.23%,–
Cc1cccc(Nc2nc(C)nc(N)c2S(=O)(=O)c2ccccc2)c1,-16%,–
CSC(=S)N/N=C/c1c[nH]c2ccccc12,3.83%,–
Cc1ccccc1Nc1nn2c(=O)c3ccc(C(=O)NCCc4ccc(Cl)cc4)cc3nc2s1,-7.63%,–
COc1cccc(-c2ccc(SCC(=O)N3CCN(c4ccccc4)CC3)nn2)c1,–,20.6 µM (active)
COc1ccc(OC)c(/C=C/C(=O)c2ccc3c(c2)OCO3)c1,-2.43%,–
O=C(Nc1cccc(NC(=O)c2cccc(F)c2)c1)c1ccccc1,-21.7%,–
COc1cccc(CNc2nc(C(F)(F)F)nc3ccccc23)c1,–,23.1 µM (active)
O=c1c2c(-c3ccccc3)ccnc2[nH]n1-c1ccccc1,-2.93%,–
C=CCCC(=O)N1C[C@H]2CON(C)[C@H]2C[C@H]1c1cccc(Nc2ccccc2)c1,6.32%,–

Compound,"activity change, negative = inhibition",Potency
O=C(Nc1nnc(SCc2ccc(Cl)cc2Cl)s1)C1COc2ccccc2O1 (stereo not given),-3.38%,–
COc1ccccc1CNC(=O)C(Cc1ccccc1)NS(=O)(=O)c1ccc2c(c1)oc(=O)n2C (stereo not given),18.2%,–
COc1cccc(CNC(=O)c2n[nH]c3ccccc23)c1,-2.22%,–
O=S(=O)(c1ccccc1)c1nc(-c2ccccc2F)oc1NCc1cccnc1,-22%,–
CCCCCCSc1ccc(-c2nc3ccc(Cl)cn3c2NCc2ccccc2)cc1,6.14%,–
O=C(Nc1ccncc1)c1c(F)cccc1F,–,9.2 µM (active)
COc1cccc(C2C(C(=O)Nc3ccc(C)cc3C)=C(C)Nc3c(C(=O)Nc4ccccc4)cnn32)c1 (stereo not given),10.7%,–
CCOc1ccc(NC(=O)CN2CCN(CC(=O)Nc3ccc(OC)cc3)CC2)cc1,17.4%,–
COc1ccc(CCNc2cc(N3CCN(C(=O)c4ccccc4OC)CC3)ccc2[N+](=O)[O-])cc1OC,–,5.8 µM (active)
O=[N+]([O-])c1ccc(S(=O)(=O)N2CCN(c3nc(-c4ccccc4)nc4ccccc34)CC2)cc1,-12.6%,–
COc1ccc(NC(=O)/C(N=Nc2cccc(S(=O)(=O)Nc3ccc(SC(F)F)cc3)c2)=C(\C)O)cc1,-4.71%,–
N/C(=N\S(=O)(=O)c1cc(C(F)(F)F)cc(C(F)(F)F)c1)c1cccs1,–,20.6 µM (active)
Cc1ccccc1C(=O)Nc1sc2c(c1C(=O)N1CCC(C)CC1)CCCC2,3.62%,–
COc1ccc(C2=Nn3c(nnc3-c3ccccc3OC)SC2)cc1OC1CCCC1,–,16.4 µM (active)
O=C(N/N=C/c1ccoc1)c1ccc(Cl)cc1Cl,15.2%,–
O=C1C=C(c2cccc(Cl)c2)C[C@@H](c2ccc(F)cc2)C1,-1.21%,–
COc1ccc(-c2cc(-c3nc(-c4cc(OC)c(OC)c(OC)c4)no3)[nH]n2)c(OC)c1,-8.11%,–
CC(C)(C)OC(=O)N1CCC(C(=O)Nc2cccc(C(=O)NCCc3ccccc3)c2)CC1,-0.0845%,–
COC(=O)c1ccc(N2CCOCC2)c(NC(=O)c2ccc3c(c2)OCCO3)c1,3.57%,–
CC(=O)OC1=C(C(C)=O)N(Cc2ccccc2)S(=O)(=O)c2ccccc21,-4.38%,–
Cc1ccc(NC(=O)CCCNC(=O)c2ccc(Cl)cc2)cc1S(=O)(=O)N1CCCCC1,–,16.4 µM (active)
COc1ccc(-c2cn3c(n2)sc2cc(C(=O)Nc4ccc(F)cc4)ccc23)cc1,-5.23%,–
COc1ccc(C)cc1S(=O)(=O)N1CCN(S(=O)(=O)c2cc(C(=O)O)ccc2C)CC1,4.87%,–
